# An excerpt weighted towards active compounds, which were near 2.3% of everything screened.
# Cardio protect = modulators protecting cardiomyocytes from myocardial damage; H9c2 cardiomyocytes, H2O2 injury protection, ATPLite, 2 h; protection from H2O2 cell death, % at 20 µM; 360,000 tested, 0.63% active;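 active = compounds giving at least 50% protection of heart cells from peroxide-induced death in the single-dose screen, raw or plate-pattern-corrected value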;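 note: 0% = DMSO wells with peroxide and 100% = DMSO wells without peroxide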
# H9c2 TAG inh = reduces triacylglycerol accumulation in H9c2 cells. Nile Red lipid (TAG) fluorescence; cells loaded with 200 µM oleic acid. inhibition, % at 12.5 µM. 230,000 tested, 0.66% active. AID 651582;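 active = pattern-corrected inhibition of lipid staining of at least 50% with the nuclear-stain viability signal not falling by more than 50%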;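 note: 0% = DMSO wells and 100% = triacsin C control wells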
# aDG glyco up = alpha-DG glycosylation activation | Pro5-aDG cells, alpha-DG glycosylation AlphaScreen (IIH6); 0% Pro5, 100% B10-LARGE cell signal | activation, % at 10 µM | 360,000 tested, 0.22% active | AID 624168;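 active = activation of at least 8% versus controls, or a plate z-score of at least 8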;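 note: Pro5 are CHO cells carrying HIG-tagged alpha-DG that lacks glycosylation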
# FAS TE block = blocks the thioesterase domain of human fatty acid synthase | 360,000 tested, 0.67% active | inhibition, % at 15 µM | recombinant FAS-TE, OMFH fluorogenic substrate, fluorescence endpoint | AID 602261 | P49327;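 active = compounds whose normalised, plate-corrected inhibition of enzyme fluorescence in the single-dose primary screen is 50% or more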;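 note: 0% = DMSO with enzyme and 100% = substrate without enzyme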
# beta cell repl = induces beta-cell replication in MIN6 cells. AID 2380. proliferation, % at 10 µM. 330,000 tested, 0.29% active. MIN6 cells proliferation, ATPlite luminescence, 48 h; cells starved in 0.2% serum; 100% = growth in 10% serum;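 active = compounds whose signal lies at least 3.5 SD above the mean of all wells on their plate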;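 note: 0% = DMSO-treated cells in low-serum medium and 100% = 10% serum control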
# Calpain2 inh = calpain II (pig) inhibition | purified calpain II, fluorogenic peptide substrate, 30 min | inhibition, % at 16 µM | 220,000 tested, 0.37% active | AID 1236;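 active = inhibition above about 50%, limit read from the data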
# * = called active by the depositor; . = no result shown.
SMILES,Cardio protect,H9c2 TAG inh,aDG glyco up,FAS TE block,beta cell repl,Calpain2 inh
CCCN1C(=O)c2ccccc2NC1c1ccc(Cl)c(Cl)c1 (centres undefined),-2,.,2,15,-4,.
CCOC(=O)C1=C(CC)Nc2ccccc2N=C1NC(=O)c1ccc(S(=O)(=O)N(C)C)cc1,81*,-6,0,2,-1,-62
COc1cccc(Nc2nc(-c3sc(C)nc3C)cs2)c1,4,0,1,15,-2,.
CSc1nc2sc3c(c2c(=O)[nH]1)CCC3,52*,.,0,-8,0,-3
CC(=O)c1c(C)oc2c1C(=O)c1ccccc1C2=O,-7,.,9.8*,-4,.,12
CCOc1cc(/C=C/c2ccc3cccc([N+](=O)[O-])c3n2)ccc1O,26,.,0,12,-1,28
CCN1C(=O)/C(=C/c2nc3ccccc3c(=O)n2-c2ccccc2)c2ccccc21,51*,18,-1,1,-7,-20
COc1cccc(Nc2nc(-c3sc(N)nc3C)cs2)c1,63*,.,0,-1,0,-117
Cc1nc2ccc(NC(=O)c3nn(C(C)C)c(=O)c4ccccc34)cc2s1,39,.,0,3,1,5
COc1ccc(CNC(=O)c2ccc(Cn3nc(C)c([N+](=O)[O-])c3C)o2)cc1,87*,5,1,10,1,-23
O=C1c2cnc3ncnn3c2CC2c3ccccc3CCN12 (centres undefined),7,1,0,-2,4,-487
O=C(N/N=C\c1ccccn1)C1COc2cc3ccccc3cc2O1 (centres undefined),86*,-1,0,1,-1,-2
Cc1cccc(N2CCN(C(=O)C(C)C)CC2)c1C,6,9,0,3,0,19
COc1ccc(/C=C(\C#N)C(=O)c2c(C)[nH]c3ccccc23)cc1OC,54*,.,0,-7,-4,-5
CSc1ccc(CNc2ncc(-c3cccc([N+](=O)[O-])c3)n2C)cc1,7,-8,0,26,-1,.
CC1CCN(S(=O)(=O)c2ccc(NC(=O)CSc3nnnn3C)cc2)CC1,0,.,0,-6,-4,59*
Cc1ccc2cc3cc(C(=O)NC4CCCCC4)oc3nc2c1,8,.,0,10,-2,.
Cc1c(C(=O)N2CCC(C)CC2)sc2ncnc(N3CCN(c4ccccc4)CC3)c12,12,.,0,15,.,63*
CCCOC(=O)c1ccc(Oc2cn[nH]c2-c2ccc(OCC)cc2O)cc1,-5,-68,3,-176,-5,53*
O=C1CSC(=S)N1N=Cc1c(O)ccc2ccccc12,56*,1,0,5,.,.
Cc1cc(S(=O)(=O)NC(=O)[C@H]2O[C@@H](n3cnc4c(N)ncnc43)[C@H](O)[C@@H]2O)ccc1Br,-5,.,0,-16,.,.
CSC(=S)NN=C(C)c1cccc(C)n1,34,55*,0,2,.,.
COCc1cccc(-c2csc(C(C)(NC(C)=O)c3ccc(OC)cc3)n2)c1 (centres undefined),3,9,0,-3,.,.
CCn1c(O)c(/C=N/N=C2CCCC2)c2ccc(C3=NNC(=O)CC3)cc21,57*,.,-1,-2,-5,-52
CC(=O)NC(c1ccc(C)cc1)c1cc(Cl)c2cccnc2c1O (centres undefined),30,50*,0,4,-4,.
SMILES,Cardio protect,H9c2 TAG inh,aDG glyco up,FAS TE block,beta cell repl,Calpain2 inh
COCCCN1C(=O)c2ccc(C(=O)OCC(=O)NCc3cccc(OC)c3)cc2C1=O,1,-1,0,-5,-5,.
O=C(Nc1nc(COc2ccccc2)cs1)C12CC3CC(CC(C3)C1)C2,-12,.,0,18,-6,58*
CCOC(=O)CN(C(=O)CSc1nnc(CNc2ccc(C)cc2C)n1CC)c1ccccc1,4,-2,0,-2,-3,21
CCOC(=O)N1CCN(C(=O)CSc2nc3c(cnn3-c3ccc(C)cc3)c(=O)[nH]2)CC1,51*,-16,0,-4,4,-6
O=C(N/N=C(\c1ccccc1)c1ccccn1)c1cccc([N+](=O)[O-])c1,46,55*,-1,20,-7,34
COc1ccc(-c2csc3ncnc(N4CCN(S(=O)(=O)c5ccc(C(C)=O)cc5)CC4)c23)cc1,16,17,0,44,-2,.
CCOC(=O)CSc1nc2ccc(Nc3nc(N4CCOCC4)nc(N4CCOCC4)n3)cc2s1,27,7,0,54*,-6,-45
COc1ccc(-c2cc(C(=O)NC(C)c3ccccn3)c3ccccc3n2)cc1OC (centres undefined),55*,5,0,-4,5,.
COc1ccc(S(=O)(=O)N2CCCCC2)cc1NC(=O)CCCNC(=O)c1ccc(Cl)cc1,2,-17,0,0,6,.
COC(=O)c1ccc(C)c(NC(=O)CCSc2ccc(Cl)cc2)c1,-2,5,0,-1,-1,24
COc1cccc(N2CCN(c3ccc4nnc(CCC(=O)N5CCC(C)CC5)n4n3)CC2)c1,20,.,0,-2,-2,.
O=C(COc1coc(CN2CCN(c3ccc(F)cc3)CC2)cc1=O)NC1CCCCC1,-2,-3,0,-3,.,.
O=C(Cc1ccc([N+](=O)[O-])cc1)N1CCc2ccccc2C1,1,.,0,26,1,-5
Cc1noc(NS(=O)(=O)c2ccc(NC(=O)c3ccc(N4C(=O)c5ccccc5C4=O)cc3)cc2)c1C,3,-6,0,-10,-2,83*
COc1ccc(Cn2c(=O)c3cccnc3n(Cc3ccc([N+](=O)[O-])cc3)c2=O)cc1,37,.,0,46,-4,-46
COCCNc1nc(NCCN2CCNC2=O)c2sc(-c3ccccc3)cc2n1,17,35,0,-4,.,.
O=C1Cn2nnc(-c3ccccc3)c2C2c3ccccc3CCN12 (centres undefined),9,.,0,-3,.,.
O=C(Nc1nnc(-c2cccs2)o1)c1cccc(Oc2ccccc2)c1,53*,9,0,-7,-6,-57
CCN(CC(=O)Nc1ccc(NC(C)=O)cc1)C(=O)c1cccc(N2C(=O)c3ccccc3C2=O)c1,0,-14,0,-9,.,.
CC(C)(C)C1CCc2sc(C(=O)NNC(=O)CCl)cc2C1 (centres undefined),2,24,-1,5,.,66*
Cc1ccc(F)cc1NC(=O)CSc1nnc(CNC(=O)c2ccco2)n1C,-3,0,0,-4,-3,.
CN1CCc2cc(O)c(O)cc2C(c2ccccc2)C1 (centres undefined),54*,-4,0,-1,-7,.
CCCn1c(=N)n(CC(=O)c2ccc([N+](=O)[O-])cc2)c2ccccc21,-34,1,1,-4,-6,25
O=C(CC1CC2CCC1C2)Nc1nc(-c2ccccn2)cs1 (centres undefined),53*,-4,2,2,-7,15
C[C@@H]1CN([C@@H](C)CO)C(=O)CCCn2nncc2CO[C@H]1CN(C)C(=O)OCc1ccccc1,-1,-5,0,-11,.,.
COc1ccc(/C=N\NC(=O)c2c(C)nc3ccc(Br)cn23)cc1,60*,.,0,18,-3,-10
